For 16 molecules, Potency and outcome results are on record in PubChem BioAssay (NCATS).

The subject of experiment [1] is Zika virus NS2B-NS3 protease (linked construct). The experiment is described as follows: Primary screen NINDS Rhodamine qHTS for Zika virus inhibitors (AID 1347160). Note: nearly all actives have a fitted effect of over 55% in size. A digest of the protocol:
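Percent inhibition, normalized to uninhibited and enzyme-free controls, is fitted to a 4-parameter Hill equation. Fluorescence change comes from a 15-min cleavage of 1.5 microM bis-peptide Rhodamine110 substrate by 25 nM linked NS2B-NS3 at room temperature.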

For experiment [2], the target named is Lysine-specific demethylase 5B (Homo sapiens) (UniProt Q9UGL1). The experiment is described as follows: Optimization screen for KDM5B Histone Demethylases FDH coupled qHTS against the LOPAC library (AID 1347166). The gist of the method:
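KDM5BDeltaAP (200nM final) preincubated 10 min with compound, then 12.5uM H3K4Me3, 25uM a-ketoglutarate, ascorbate, Fe(II), NAD+ and FDH added; 50mM HEPES pH 7.5, 0.01% Tween-20. NADH fluorescence (340/450 nm) change over 30 min, room temperature.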

Experiment [3] is described as follows: Tertiary RLuc qRT-PCR qHTS assay for Zika virus inhibitors (AID 1347169). Note: top concentration of the series differs between compounds; nearly all actives have a fitted effect of over 55% in size. A digest of the protocol:
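Orthogonal cell-based infection assay using recombinant ZIKV-RLuc (Cambodian) in Vero cells; compound added prior to virus at MOI 1-2. Incubation lasts 48-72 hrs at 37 degrees C before live-cell Renilla substrate is added and luminescence measured.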

Records with an inconclusive call do not appear. A call without a number means that no potency is given here. The source made the active and inactive calls. Calls come from the whole dose curve; as a rule, active = well fitted curve in the direction sought with a large enough effect; inconclusive = small, poorly fitted or top-dose-only effect, or another doubt; inactive = no such curve, though single readings can be large; an effect the other way counts as inactive or inconclusive.

Sequence of Lysine-specific demethylase 5B (Homo sapiens) (Q9UGL1 whole entry, looked up): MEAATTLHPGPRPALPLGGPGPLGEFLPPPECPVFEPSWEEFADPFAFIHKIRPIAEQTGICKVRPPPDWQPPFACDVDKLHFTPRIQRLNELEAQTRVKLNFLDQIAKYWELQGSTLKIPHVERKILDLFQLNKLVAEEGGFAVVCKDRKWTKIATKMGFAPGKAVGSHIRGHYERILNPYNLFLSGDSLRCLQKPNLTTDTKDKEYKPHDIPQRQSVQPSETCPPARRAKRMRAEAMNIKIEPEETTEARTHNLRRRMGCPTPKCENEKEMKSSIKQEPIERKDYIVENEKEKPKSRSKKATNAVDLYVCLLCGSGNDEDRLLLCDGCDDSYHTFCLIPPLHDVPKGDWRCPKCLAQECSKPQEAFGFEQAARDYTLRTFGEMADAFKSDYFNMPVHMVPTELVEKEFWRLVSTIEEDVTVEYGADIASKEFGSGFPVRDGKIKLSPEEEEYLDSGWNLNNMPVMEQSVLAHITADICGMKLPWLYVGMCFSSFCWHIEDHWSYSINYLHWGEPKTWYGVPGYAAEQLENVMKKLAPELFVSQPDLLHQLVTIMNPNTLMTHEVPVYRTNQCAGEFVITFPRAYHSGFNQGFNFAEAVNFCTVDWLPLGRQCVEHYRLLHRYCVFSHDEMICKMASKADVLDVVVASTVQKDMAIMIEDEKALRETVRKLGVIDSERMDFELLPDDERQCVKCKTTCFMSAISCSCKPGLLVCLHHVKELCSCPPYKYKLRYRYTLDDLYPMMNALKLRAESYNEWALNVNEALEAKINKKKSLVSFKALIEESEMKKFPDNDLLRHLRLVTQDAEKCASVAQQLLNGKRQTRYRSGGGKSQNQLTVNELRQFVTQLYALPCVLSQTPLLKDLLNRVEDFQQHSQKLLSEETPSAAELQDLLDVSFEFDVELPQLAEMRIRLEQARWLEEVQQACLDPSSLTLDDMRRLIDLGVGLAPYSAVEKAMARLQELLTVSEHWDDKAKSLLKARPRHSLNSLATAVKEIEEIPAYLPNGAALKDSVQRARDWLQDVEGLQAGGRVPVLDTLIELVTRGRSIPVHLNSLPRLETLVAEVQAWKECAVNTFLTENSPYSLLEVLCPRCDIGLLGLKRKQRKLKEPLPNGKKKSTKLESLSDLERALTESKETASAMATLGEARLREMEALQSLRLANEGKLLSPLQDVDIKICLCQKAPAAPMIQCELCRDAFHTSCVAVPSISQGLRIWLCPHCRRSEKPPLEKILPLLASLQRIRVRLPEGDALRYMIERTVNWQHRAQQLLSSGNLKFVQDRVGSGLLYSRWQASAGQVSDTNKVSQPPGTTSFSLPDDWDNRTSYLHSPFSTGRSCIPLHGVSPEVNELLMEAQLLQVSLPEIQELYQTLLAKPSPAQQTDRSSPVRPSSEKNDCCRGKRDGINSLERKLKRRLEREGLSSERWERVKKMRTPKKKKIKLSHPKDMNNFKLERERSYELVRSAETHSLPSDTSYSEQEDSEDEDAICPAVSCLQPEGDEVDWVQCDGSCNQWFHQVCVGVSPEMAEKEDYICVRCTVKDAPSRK

On to `CCC(CC)C(c1ccc(Nc2nc3ccccc3s2)cc1)n1cncn1` (configuration not stated), for which the Potency result in experiment [1] was “inactive”.
For the molecule `C=CC(=O)Nc1cc(-n2c(=O)ccc3cnc4ccc(-c5ccc(NS(C)(=O)=O)cc5)cc4c32)ccc1C`, the Potency entry in experiment [1] is “inactive”.
In the case of `CC1=CC2/C=C(\C)CCC3OC(C)(C)OC3CCC(=O)C23C(=O)NC(CC(C)C)C3C1C` (configuration not stated), the Potency result in experiment [1] is “inactive”.
Turning to `NCCCC(=O)O`, in experiment [2], the call was inactive.
As to `Cc1ccc(C(C)C)c(O[C@@H]2O[C@H](CO)[C@@H](O)[C@H](O)[C@H]2O)c1`, the Potency entry in experiment [1] is “inactive”.
On the same count and under the same terms, for `COc1ccc(NC(=O)C2C[C@H](C)CC[C@H]2C(C)C)cc1` (some centres not stated) the value was “inactive”.
Regarding `COc1ccc(CCO[C@@H]2O[C@H](CO[C@H]3OC[C@](O)(CO)[C@H]3O)[C@@H](OC(=O)/C=C/c3ccc(O)c(O)c3)[C@H](O[C@@H]3O[C@@H](C)[C@H](O)[C@@H](O)[C@H]3O)[C@H]2O)cc1OC`, the Potency entry in experiment [1] and in experiment [3] was “inactive” each time.
For `CC1(C)CC[C@]2(C(=O)O)CC[C@]3(C)C(=CCC4[C@@]5(C)C[C@@H](O)[C@H](O)[C@@](C)(CO)C5CC[C@]43C)[C@@H]2[C@@H]1O` (some centres not stated), the Potency entry in experiment [1] was “inactive”.
For `c1cc(-c2cnn3cc(-c4ccc(N5CCNCC5)cc4)cnc23)c2cccnc2c1`, in experiment [1], the Potency entry is “inactive”.
Take `COc1c(C(C)C)c(O)c(O)c2c1C(OC)[C@H]1OC(=O)[C@@]23CCCC(C)(C)[C@H]13` (some centres not stated): the Potency result in experiment [1] is “inactive”.
On to `C=CC(C)(O)CC[C@@H]1[C@@]2(C)CCCC(C)(C)C2CC[C@@]1(C)O` (some centres not stated), for which the Potency entry in experiment [1] was “inactive”.
For `O=C1COc2nccc(-c3ccccc3F)c2CN1Cc1cc(C(F)(F)F)cc(C(F)(F)F)c1`, the Potency result in experiment [1] was “inactive”.
As for `C/C(=N\N=C(N)N)c1cc(NC(=O)CCCCCCCCC(=O)Nc2cc(/C(C)=N/N=C(N)N)cc(/C(C)=N/N=C(N)N)c2)cc(/C(C)=N/N=C(N)N)c1`, the Potency result in experiment [1] is “inactive”.
As to `C=C1C(=O)O[C@@H]2[C@H]3C(C)=CC(=O)C3=C(C)CC[C@@H]12`, the Potency result in experiment [1] is “inactive”.
Regarding `CC1CC(=O)C2=C(C1)C1OC1C1(O)C2C(=O)c2cccc(O)c2C1O` (configuration not stated), in experiment [1], the Potency entry was “inactive”.
Regarding `Cc1cc2ncc(C(=O)NCC(C)(C)NCC(=O)N3CCC[C@H]3C#N)cn2n1`, the Potency entry in experiment [1] was “inactive”.
